Test results: publication PMC12136788
In all, about 5,800 sequences were measured (“enrichment r”: median about 0.54, highest 2% from about 16 on). The sample as a whole holds a higher share of the highest values than the screen did.

B1: chr2:1633339:1633490:-|3pUTR|ENSG00000130508|msi1|total|mutant (ssRNA)
RNA: GGGAGUUCUACAGUCCGACGAUCUUCAUAAGCCACAUUCCGAAACAGGUUUGCUUUCAGCUGUCACUUGCACACAUACUGCCCCGUUGUGAACCAAAUGUGAAAAAACCUCCUUCAUCCCAUUGUGUAUCUGAUACCUGCCGACAACAGAGGAUUGAGCAUCA
B2: chr19:14119889:14120036:-|3pUTR|ENSG00000105011|msi1|total|mutant (ssRNA)
RNA: GGGAGUUCUACAGUCCGACGAUCAGCAGACCCACUCCAGCUUUCUGGUGUCACAGGCGGGAAUGUCCGUCCGCCGGCCGACUCCGAUCCCAUUUCUGUCCUGCUCCCAGGAAGAUUCUCCGGUCCUCUUCAAUCCAGCAGCCCCAACAGAGGAUUGAGCAUCA
B3: ENSG00000165672:stop:overlap|stop_codon|ENSG00000165672|stop_codon|NA|stop_codon (ssRNA)
RNA: GGGAGUUCUACAGUCCGACGAUCCUCCUACGAUCAAGCCAAGUCCAGCUGCUUCCAAAGAGUACUUUCAGAAGGUAAAUCAGUAGAUCACCCAUGUGUAUCUGCACCUUCUCAACUGAGAGAAGAACCACAGUUGAAACCUGCCAACAGAGGAUUGAGCAUCA
B4: chr1:17068045:17068226:-|3pUTR|ENSG00000117115|msi1|FALSE|unique (ssRNA)
RNA: GGGAGUUCUACAGUCCGACGAUCCUCCUUCCACUGCCUUGACUUUCUUCCUUUUUAUUCCUGGUGCCAUCUGUCCAGGCAGCUAGACAAGAACUUGUUCGCCAGCAGCCAGAUUCAGGCCUUCCCAGGGGCAUAAUAAGUGACCAACAGAGGAUUGAGCAUCA
B5: ENSG00000147536:stop:overlap|stop_codon|ENSG00000147536|stop_codon|NA|stop_codon (ssRNA)
RNA: GGGAGUUCUACAGUCCGACGAUCUCCGCUACGUCCUCAGCAGCUACUUGCGGUGUCGCCUCAUGAAGUUCCCAAACCAGAUCUAGAUUCUUACGUGUUUCUGAGAGUGAGAGAACGACAAGAAAACAUACUGGUAGAACCAGACAACAGAGGAUUGAGCAUCA
B6: ENSG00000198589:be:win_3651|CDS|ENSG00000198589|bound_else_gene|NA|bound_elsewhere_windowed (ssRNA)
RNA: GGGAGUUCUACAGUCCGACGAUCCCUCACUAGAGAAACCAAAUUAAUUAAUGAUUGUCAUGGUAGUGUCUCUGAGGCUUCUUCUGAGCAAAAGAUUGCGAAGUUGGAUGUUUCCAAUGUUGCUACAGAUACUGAGAGGCUGGACAACAGAGGAUUGAGCAUCA
B7: ENSG00000113300:stop:overlap|stop_codon|ENSG00000113300|stop_codon|NA|stop_codon (ssRNA)
RNA: GGGAGUUCUACAGUCCGACGAUCUGGAGCUCUUACUGCCUUUCCUGCCCCAAGUCAACGGCAUCCACCUUCCUGGCAGGAGGUAGUCAAGCACCUUCAGAGGACAGCCUUGAUUCACUUGUAAACUUGUGAAAAUCUGAACAUCAACAGAGGAUUGAGCAUCA
B8: chr19:14119889:14120036:-|3pUTR|ENSG00000105011|msi1|FALSE|unique (ssRNA)
RNA: GGGAGUUCUACAGUCCGACGAUCAGCAGACCCACUCCAGCUUUCUGGUGUCACAGGCGGGAAUGUUAGUUAGUAGGUAGACUUAGAUCCCAUUUCUGUCCUGCUCCCAGGAAGAUUCUUAGGUCCUCUUCAAUCCAGCAGCCCCAACAGAGGAUUGAGCAUCA
B9: chr20:50583650:50583751:+|3pUTR|ENSG00000196396|msi1|FALSE|unique (ssRNA)
RNA: GGGAGUUCUACAGUCCGACGAUCUUCCUAAGCCUGUUGCUGAAGUCAUUGUCGCUCAGCAAUAGGGUGCAGUUUUCCAGGAAUAGGCAUUUGCCUAAUUCCUGGCAUGACACUCUAGUGACUUCCUGGUGAGGCCCAGCCUGUCAACAGAGGAUUGAGCAUCA
B10: chr8:17644361:17644462:-|3pUTR|ENSG00000129422|msi1|FALSE|bound_elsewhere (ssRNA)
RNA: GGGAGUUCUACAGUCCGACGAUCCAACAUUGUGAUGUCAGUAUUUACUAAUCUACAUUCAGUGGCUGUACAAAUAACAGCUGUAGUAAGAAGAGAUUCAGGAUGCUAGAGGUGAAUAUUUGGGUCAUUUACAUGUACACUACACAACAGAGGAUUGAGCAUCA
B11: chr15:44665791:44665971:-|CDS|ENSG00000229474|control|control|control (ssRNA)
RNA: GGGAGUUCUACAGUCCGACGAUCGAUCUGUUUGUUCUGGAAUACGUGUAUGUGGGAAGUUGAAUCAUCAGACACUAGCUACAUAGACUAUGUUUACAGGGAUCCAGAGAGUCUGAAGACAUUUCUUAUGCCUUUAUAUAUUGGCAACAGAGGAUUGAGCAUCA
B12: chr4:75800632:75800752:+|CDS|ENSG00000138768|unk|total|mutant (ssRNA)
RNA: GGGAGUUCUACAGUCCGACGAUCAAACAACUGAUUGAGAAGAGGAUUGGCAAAGAGAAUUUCACCGAGAAACCCGGAUUUAUCCGCAAACAUGAGUUGUAUUCCAGAGCAUCUCAGAAACCCCAGCCAAACUUUCCCAGUCCACAACAGAGGAUUGAGCAUCA
B13: chr3:45095346:45095568:-|CDS|ENSG00000163814|control|control|control (ssRNA)
RNA: GGGAGUUCUACAGUCCGACGAUCAAACAGAGCCGCAAGUUUGUCCCUGGCUGUUUCGUGUGUCUAGAAUCUCGGACCUGCAGUAGCAACCUCACCCUGACAUCUGGCUCCAAACACAAAAUCUCCUUCCUUUGUGAUGAUCUGCAACAGAGGAUUGAGCAUCA
B14: chr1:17407970:17408071:-|3pUTR|ENSG00000179051|msi1|total|mutant (ssRNA)
RNA: GGGAGUUCUACAGUCCGACGAUCGGGUACCGUUCUGCUGACCCAGCUCCCUUCCGUCACGUUUGCUUGGCUCUGGUACCAAACCGUUGGGAUUACCGAAGAGUCCCCUUCCUUGCGUGUCAGCACGGAUGCUGUGACUGCCACCAACAGAGGAUUGAGCAUCA
B15: chr9:19276226:19276327:+|CDS|ENSG00000137145|unk|total|mutant (ssRNA)
RNA: GGGAGUUCUACAGUCCGACGAUCCUUUGUCGCCGCUGGUCUCACUGACACAUCUACUCUUUUGGAUCAAGAAAUAAAUCGUUCCGAUACUAAGUCAACUGGACCUAAAGCUCCAAUUACAGACAUUGCCAUUAUUAUCAAAUCCAACAGAGGAUUGAGCAUCA

Target: MSI1 full-length (mouse, UniProt Q61474 1-362)
Experiment: nsRBNS (natural sequence RNA bind-n-seq); RBNS binding buffer (assumed for nsRBNS): 25 mM Tris pH 7.5, 150 mM KCl, 3 mM MgCl2, 0.01% Triton X-100, 500 ug/ml BSA, 20 U/ml SUPERase-In, 4 C; UNK is unkempt and MSI1 is Musashi-1; names of the RNAs are library labels; protein concentration not given here; high values mean tight binding

Chain of MSI1 full-length (Q61474 whole entry): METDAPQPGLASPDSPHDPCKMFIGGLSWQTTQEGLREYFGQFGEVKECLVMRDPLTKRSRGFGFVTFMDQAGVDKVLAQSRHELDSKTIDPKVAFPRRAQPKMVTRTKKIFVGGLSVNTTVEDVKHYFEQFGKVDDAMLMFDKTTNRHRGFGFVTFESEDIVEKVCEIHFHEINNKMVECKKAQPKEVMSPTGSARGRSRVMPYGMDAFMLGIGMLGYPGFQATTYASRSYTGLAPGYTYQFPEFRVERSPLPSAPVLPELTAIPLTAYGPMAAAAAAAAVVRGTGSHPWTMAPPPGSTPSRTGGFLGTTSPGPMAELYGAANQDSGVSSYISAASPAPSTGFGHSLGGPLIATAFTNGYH

In order of rising binding signal:
1. B9  0.237 enrichment R
2. B11  0.282 enrichment R
3. B15  0.315 enrichment R
4. B1  0.388 enrichment R
5. B10  0.442 enrichment R
6. B13  0.476 enrichment R
7. B14  0.479 enrichment R
8. B4  0.526 enrichment R
9. B12  0.541 enrichment R
10. B6  0.605 enrichment R
11. B2  0.641 enrichment R
12. B3  0.684 enrichment R
13. B5  26.3 enrichment R
14. B8  38.2 enrichment R
15. B7  38.7 enrichment R
